Where a chain is given by its changes, count along the chain named. The full ranking holds about 24,000 sequences; the median of “enrichment r” is about 0.99, and the highest 2% start at about 3.7. Many of the other results were omitted from the sample, so the highest values are more common in it than they were.
T1: UNK ZnF1-3 (human, UniProt Q9C0B0 31-174)
T1 sequence: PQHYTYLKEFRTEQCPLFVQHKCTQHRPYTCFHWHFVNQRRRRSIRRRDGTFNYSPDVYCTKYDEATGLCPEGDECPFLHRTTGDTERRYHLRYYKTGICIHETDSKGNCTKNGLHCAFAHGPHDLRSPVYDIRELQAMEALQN

B1: chr8:104447970:104447971:+_ENSG00000164934_ENST00000297579|hu_hu|hu_hu_hu_mus_False|88_98 (ssRNA)
RNA: GGGAGUUCUACAGUCCGACGAUCAUACACUUCCCUGCUUCGACUUUUGUCUACAGGAAAGAUUCUAAUAGACUUAUCAAAGCUGGCAGACACAAAUUCCUUCCCAGUGGGAGAGUAGUCCACAUCAAGUACUGCAGACACGUGCAACAGAGGAUUGAGCAUCA
B2: chr3:150289932:150289933:+_ENSG00000144895_ENST00000460851|hu_hu|hu_hu_hu_mus_False|28_58 (ssRNA)
RNA: GGGAGUUCUACAGUCCGACGAUCCUUGUAGUUUUUAACAUCCCAUACUUCCAUUUGUCCUCGAAGAUUUCCAAAUCCAGCUAAUACUAAUAUAUGUCCAUGAGGGCUAUAGUAGGCUGCGUUGCGAGGACCAGUCCCAAAGUCCAACAGAGGAUUGAGCAUCA
B3: chr13:51516861:51516862:+_ENSMUSG00000067586_ENSMUST00000087978|mus_mus|FALSE|FALSE (ssRNA)
RNA: GGGAGUUCUACAGUCCGACGAUCCUUGGUGACAUAGAGAAGGGCAAGGCCAAUGAUGGAGCAGAACUUCUUGGCAGUGACCUAUAUACACCAGGAGUGACAUGAGGGGAAGUCUUUAGUUAGUCAGACCAGGGUUACCUAAGGCAACAGAGGAUUGAGCAUCA
B4: chr19:5940991:5940992:-_ENSMUSG00000024833_ENSMUST00000025752|mus_hu|FALSE|FALSE (ssRNA)
RNA: GGGAGUUCUACAGUCCGACGAUCGUUCACACAGACACAGCCGAGGACAUCCUUCACGAAGUACCUCAGCUCUGACGGGAUGAUGAGGACAUCUGGGGUGACAGGCAGCUGUGCGUAAACAUAGAACGACUCAUAGUCAAUGGCCAACAGAGGAUUGAGCAUCA
B5: chr6:168291551:168291552:+_ENSG00000130396_ENST00000400822|hu_mus|motif|central (ssRNA)
RNA: GGGAGUUCUACAGUCCGACGAUCAUGUUUCUUCAUUUUCUUUGGGAUGUAGUCCGGUGGUCUCCUCUUCAACUGAAAGACGGAAAUCCCUUUGUCACUUGGCCAUUCCCUGAAGAUUUGUAAAGGACAUUCAUCAUCGUCAAGCAACAGAGGAUUGAGCAUCA
B6: chr16:50257146:50257147:+_ENSG00000121274_ENST00000436909|hu_mus|FALSE|FALSE (ssRNA)
RNA: GGGAGUUCUACAGUCCGACGAUCUAUCCGGAUGCCAGUCUUUAAGUAAUUGAAGUGCCGUCCAUAUAAUUCAAAAAACUCUAUUAAGAGAACACCAUAGUUUGUAUUGGGGAUGCAAGCAUCUUCCCUGGGAUGUAACUGAAGCAACAGAGGAUUGAGCAUCA
B7: chr1:39494447:39494448:+_ENSG00000168653_ENST00000372967|hu_mus|hu_hu_hu_mus_False|18_18 (ssRNA)
RNA: GGGAGUUCUACAGUCCGACGAUCGCACCGAGCGGCGUUCUUAUAGGGCUGUUCUGCGCUUAGGAACAUAAAGUGCCGGUCCAGGCUGAUGCCCAGCUUUUUCUGUAUGUCAAGGAAAGGCAUGGCCCUGCAGUGCCCUUGUCACAACAGAGGAUUGAGCAUCA
B8: chrX:140365796:140365797:-_ENSMUSG00000031285_ENSMUST00000033642|mus_mus|mus_mus_mus_hu_False|8_58 (ssRNA)
RNA: GGGAGUUCUACAGUCCGACGAUCCUUCUCAUUACUCAGUGCCUGCAAGGUUCUGGUUCGGUAGAAGCUACAGUGGGCACUAUGAGUGGGGCUAGGCAACCCAUUCAUCCGGGAGCCUCGCAUGUUCCUAGAUGCUUUAUCUCUCAACAGAGGAUUGAGCAUCA
B9: chr3:10015032:10015033:+_ENSMUSG00000027533_ENSMUST00000029046|mus_mus|mus_mus_mus_hu_True|1_38 (ssRNA)
RNA: GGGAGUUCUACAGUCCGACGAUCGUUUUUACCAUCACAAGUGAUGAUACAAUCUGGCUUGGCCAUUGCGCCCAUUUUUCGCAAAGCUAUUCCCACUCCUAGCUCUUUCAUGUAUUCAUCAAAGCCUUUGCUGUCCAUCAGGCGCAACAGAGGAUUGAGCAUCA
B10: chr4:6320793:6320794:+_ENSMUSG00000028249_ENSMUST00000103008|mus_mus|FALSE|FALSE (ssRNA)
RNA: GGGAGUUCUACAGUCCGACGAUCAGUAGGCAUGAUUGUGAUGGUAACCACAGUCCCAGCUGUUGACAGUAUAUCUGCAAUCUGAGCAUCCUUCAAGCCAAUGACGUUCUGUCCGUUGAUCUCACAGAUGUGGUGAUCAGUGAGCAACAGAGGAUUGAGCAUCA
B11: chr2:202488911:202488912:-_ENSG00000155755_ENST00000286196|hu_hu|FALSE|FALSE (ssRNA)
RNA: GGGAGUUCUACAGUCCGACGAUCUUUUAACAUUUUUCAUAAUAUUGAGAGAUGUUUCAGUAUUAUAUAAUCAAAAAAUCUAUUACAAAUACACAUGUAUACAUCUUAUAAAAAUACAUUUAAAAACAAAAAUGGGACAAAUACCAACAGAGGAUUGAGCAUCA
B12: chr3:142455598:142455599:-_ENSMUSG00000004591_ENSMUST00000043812|mus_mus|FALSE|FALSE (ssRNA)
RNA: GGGAGUUCUACAGUCCGACGAUCGUAGAGCAUUUGAUCAAAUUAUUUGUGAGACUUUUGAGGUACAGCUUUAGUGUUAUAAUAACUUUUUAUAAAAUAUAGACUGUUUUAUCAAAAAUAUUUAUACAUUCUGUUACAAUAUAUCAACAGAGGAUUGAGCAUCA
B13: chr20:57609950:57609951:-_ENSG00000101166_ENST00000355937|hu_hu|FALSE|FALSE (ssRNA)
RNA: GGGAGUUCUACAGUCCGACGAUCUGUUUUGAUCAAGUCACAUAGCCUUACACCAACUUAUCAAAAAAAAAAAAAAAAAAACUACCCAAAAUAUAGUUGUAUUUUUAAAAUAACAAAUAAAUAUAUAGUCAGUUUGGAGAGACCCAACAGAGGAUUGAGCAUCA
B14: chr22:42024162:42024163:+_ENSG00000196419_ENST00000405878|hu_hu|FALSE|FALSE (ssRNA)
RNA: GGGAGUUCUACAGUCCGACGAUCCUCAUCUUCACUCUGAGAUUCAAACAUAGCCUUGGAGGCAUCAACCAAAAAAAUCAAACUAUCUCUUCCUGAAUAUUUAUAGUCUCCACUUGCUUCAAGGUUCUCUUCUUGUUCUUCCUCCAACAGAGGAUUGAGCAUCA
B15: chr2:174291214:174291215:-_ENSMUSG00000016257_ENSMUST00000016401|mus_hu|FALSE|FALSE (ssRNA)
RNA: GGGAGUUCUACAGUCCGACGAUCUUGAUCAAGUCACAUAGCCUUACACCAACUUAUCAAAAAAAAAAAAAAAAAAACUACCCAAAAUAUAGUUGUAUUUUUAAAAUAACAAAUAAAUAUAUAGUCAGUUUGGAGAGACCUGGACAACAGAGGAUUGAGCAUCA
B16: chr2:174291214:174291215:-_ENSMUSG00000016257_ENSMUST00000016401|mus_hu|motif|central (ssRNA)
RNA: B15 RNA with U78G, A79G
B17: chr7:135612270:135612271:-_ENSG00000105887_ENST00000393085|hu_mus|hu_hu_hu_mus_False|8_18 (ssRNA)
RNA: GGGAGUUCUACAGUCCGACGAUCGUUUUUUUCUGAGAUGUUAAAUAGUACUUCAGUGGAAAACAAAACUUAACCUUUUAUUAAUGCGUGUUGUACCAAAAGCAGACAUUUUAGCUUGCUUCCUUUACUCAAAAUAUCAUUAAGCAACAGAGGAUUGAGCAUCA

Each binder was assayed against T1, UNK ZnF1-3 (assay: nsRBNS (natural sequence RNA bind-n-seq); RBNS binding buffer (assumed for nsRBNS): 25 mM Tris pH 7.5, 150 mM KCl, 3 mM MgCl2, 0.01% Triton X-100, 500 ug/ml BSA, 20 U/ml SUPERase-In, 4 C; UNK is unkempt and MSI1 is Musashi-1; names of the RNAs are library labels; protein concentration not given here; high values mean tight binding).
With B1 the binding signal was 0.947 enrichment R. For B2, the binding signal was 1.1 enrichment R. Work on B3 yielded a binding signal of 1.32 enrichment R. B4 was tested, and the binding signal was 1.51 enrichment R. In the case of B5, the binding signal is reported as 0.653 enrichment R. For B6, the binding signal was 1.63 enrichment R. B7 gave a binding signal of 0.805 enrichment R. For B8, the binding signal was 0.475 enrichment R. B9 showed a binding signal of 0.702 enrichment R. Binder B10 has a binding signal of 0.725 enrichment R. Binder B11 has a binding signal of 1.78 enrichment R. With B12 the binding signal was 0.537 enrichment R. B13 showed a binding signal of 5.71 enrichment R. In the case of B14, the binding signal is reported as 1.1 enrichment R. B15 gave a binding signal of 7.95 enrichment R. B16 showed a binding signal of 8.06 enrichment R. Binder B17 has a binding signal of 0.545 enrichment R.
